Measurements published in the supplement of paper PMC10127200.
Counter-ions that a name gives are not always drawn.

These molecules were tested on FB (assay: Euclidean distance of Cell Painting phenotypic profile (signed KS, 77 features) to DMSO centroid (dimensionless distance); 5 or 10 uM (library dependent); higher = stronger phenotypic change vs DMSO (phenoactivity)). Conditions: 48 h.
How it was run: (§1)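 Library compounds were applied at 10 or 5 uM, depending on the library, with 0.1% DMSO final, for 48 h to five cancer lines and a healthy fibroblast line. After staining, cells were imaged confocally at 20X across 9 fields per well, and Harmony extracted 77 features, each scored as a signed Kolmogorov-Smirnov statistic against vehicle wells on the same plate. Phenoactivity is the Euclidean distance between each profile and the median vehicle profile, with profiles first plate-position corrected, correlation-weighted and averaged over replicates at the top dose.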

Compound | Euclidean distance
O=C(O)c1ccc2c(c1)nc(Nc1cccc(Cl)c1)c1ccncc12 [CX-4945 (Silmitasertib)] | 1.55
CC(C)CN(C[C@@H](O)[C@H](Cc1ccccc1)NC(=O)O[C@H]1CCOC1)S(=O)(=O)c1ccc(N)cc1 [Amprenavir] | 1.22
CC(C)C[C@H](NC(=O)CNC(=O)[C@H](Cc1ccc(O)cc1)NC(=O)[C@H](CO)NC(=O)[C@H](Cc1c[nH]c2ccccc12)NC(=O)[C@H](Cc1cnc[nH]1)NC(=O)[C@@H]1CCC(=O)N1)C(=O)N[C@@H](CCCNC(=N)N)C(=O)N1CCC[C@H]1C(=O)NCC(N)=O [Gonadorelin Acetate] | 1.19
CNCC[C@H](Oc1cccc2ccccc12)c1cccs1 [Duloxetine HCl] | 1.48
CCOC(=O)c1ccc(OC(=O)CCCCCNC(=N)N)cc1 [Gabexate Mesylate] | 0.822
O=C(O)c1cn(-c2ccc(F)cc2)c2cc(N3CCNCC3)c(F)cc2c1=O [Sarafloxacin HCl] | 0.799
COc1ccccc1OCC(O)CO (centres undefined) [Guaifenesin] | 1.24
COc1ccc(C2CNC(=O)C2)cc1OC1CCCC1 (centres undefined) [Rolipram] | 0.861

Each molecule was assayed on HEPG2 in the same assay as above. Conditions: 48 h.
How it was run: as §1

Compound | Euclidean distance
COCCCN1CCC(NC(=O)c2cc(Cl)c(N)c3c2OCC3)CC1 [Prucalopride Succinat] | 0.684
OC[C@H]1O[C@@H](Oc2cc(O)cc(/C=C/c3ccc(O)cc3)c2)[C@H](O)[C@@H](O)[C@@H]1O [Polydatin] | 0.886
C[N+](C)(C)NCCC(=O)[O-] [Mildronate] | 0.54
CN[C@@H]1[C@H](O)[C@H](NC)[C@H]2O[C@@]3(O)C(=O)C[C@@H](C)O[C@H]3O[C@@H]2[C@H]1O [Spectinomycin HCl] | 0.977
Cn1cnc2c(F)c(Nc3ccc(Br)cc3F)c(C(=O)NOCCO)cc21 | 1.63
C/C(=N\NC(=S)N1CCC1)c1ccccn1 | 4.41
CCCCOc1nc(N)c2c(n1)N(Cc1cccc(CN3CCCC3)c1)CC(=O)N2 | 0.589
CN1CCc2cc3c(cc2C(=O)Cc2ccc4c(c2C1)OCO4)OCO3 [Protopine] | 1.3
O=C(O)CCCc1cc2cc(Cl)ccc2n1S(=O)(=O)c1ccc2ncsc2c1 [Lanifibranor(IVA-337)] | 0.544
Nc1ncccc1-c1nc2ccc(-c3ccccc3)nc2n1-c1ccc(C2(N)CCC2)cc1 [Miransertib (ARQ 092) HCl] | 4.52
CCC[C@@H]1C[C@@H](C(=O)N[C@@H]([C@H]2O[C@H](SC)[C@H](O)[C@@H](O)[C@H]2O)[C@@H](C)O)N(C)C1 [Lincomycin HCl] | 0.457
c1ccc(-c2nn3c(c2-c2ccnc4cc(OCCN5CCOCC5)ccc24)CCC3)nc1 | 1.45
Cc1c(-c2ccnn2C)cc(C(=O)NCc2ccc(S(C)(=O)=O)cn2)c(=O)n1-c1cccc(C(F)(F)F)c1 [Alvelestat (AZD9668)] | 0.869
CCCCC(=O)N(Cc1ccc(-c2ccccc2-c2nnn[nH]2)cc1)[C@H](C(=O)O)C(C)C [Valsartan] | 0.48
CN1C(C(=O)Nc2ccccn2)=C(O)c2sc(Cl)cc2S1(=O)=O [Lornoxicam] | 1
O=C(O)Cn1nnc(-c2cc(N3CCC(Oc4cc(F)ccc4Br)CC3)no2)n1 | 2.08
CC[N+](C)(C)c1cccc(O)c1 [Edrophonium chloride] | 0.598
N=C1CCCN1Cc1[nH]c(=O)[nH]c(=O)c1Cl.O=c1[nH]c(=O)n([C@H]2C[C@H](O)[C@@H](CO)O2)cc1C(F)(F)F | 3
NC(CO)C(=O)NNCc1ccc(O)c(O)c1O (centres undefined) [Benserazide HCl] | 0.666
O=C(/C=C/c1ccc(O)cc1)c1ccc(O)cc1O [Isoliquiritigenin] | 0.786
O=C1C(O)=C([C@H]2CC[C@H](c3ccc(Cl)cc3)CC2)C(=O)c2ccccc21 [Atovaquone] | 0.566
C=CCc1ccccc1OCC(O)CNC(C)C (centres undefined) [Alprenolol hydrochloride] | 0.91
CCN1CCCC1CNC(=O)c1cc(S(=O)(=O)CC)c(N)cc1OC (centres undefined) [Amisulpride] | 0.566
C#C[C@]1(O)CC[C@H]2[C@@H]3CCC4=CC(=O)CC[C@@H]4[C@H]3CC[C@@]21C [Norethindrone] | 0.575
N#C/C(=C\c1ccc(O)c(O)c1)C(=O)NCc1ccccc1 [AG-490 (Tyrphostin B42)] | 0.804
CN1CCc2c(c3ccccc3n2Cc2ccc(C(=O)NO)cc2)C1 [Tubastatin A HCl] | 0.601
